This note sets out measurements from PubChem BioAssay.

Active and inactive are the calls of the source. Unless noted, the rule behind the calls is not given here.

The nature of test [1]: compounds binding Alexa647 anti-His antibody – biochemical, small-molecule microarray, 635 nm fluorescence, artefact control for SMM control protein annotation, primary screen (AID 1128).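 Note: score merges feature fluorescence with signal-to-noise for each printed compound spot.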 Conditions: higher = more signal.
Test [2] deals with Human papillomavirus type 1a E7 protein (residues 1-88). Nature of the test: HPV1a E7 small-molecule binders, primary screen, biochemical, small-molecule microarray, residues 1-88, 635 nm (AID 1129). The following applies: small-molecule microarray binding, fluorescence 635 nm; higher = more signal.
The target in test [3] is Focal adhesion kinase 1 (Homo sapiens) (UniProt Q05397). Briefly: PTK2 protein binding on printed compound slides – biochemical, small-molecule microarray, 635/667 nm fluorescence, BSA, DTT, primary screen (AID 1130).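 Note: composite of spot emission at 667 nm and signal to noise over triplicate slides.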 Conditions: 635 nm fluorescence, higher = more signal.
Test [4] relates to Fibrinogen (Alexa647-labelled). Nature of the test: Alexa647-fibrinogen binding to printed small molecules – biochemical, small-molecule microarray, 635/667 nm fluorescence, artefact control for SMM control-protein annotation, profiling panel (AID 1131).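 Note: z-score merges 667 nm fluorescence with per-spot signal-to-noise over triplicate slides.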 Conditions: fibrinogen-A647 binding fluorescence, higher = more signal.
Test [5] has as its target Follistatin (Homo sapiens) (UniProt P19883). Briefly: FST protein binding to printed compounds – biochemical, small-molecule microarray, 635/667 nm fluorescence, primary screen (AID 1132). Conditions: 635 nm fluorescence, higher = more signal.
For test [6], the target named is Fibroblast growth factor 2 (Homo sapiens) (UniProt P09038). Nature of the test: basic fibroblast growth factor binding to printed compounds – biochemical, small-molecule microarray, 635/667 nm fluorescence, primary screen (AID 1133). Conditions: FGF2, fluorescence 635/667, higher = more signal.
Test [7] in a line: JC-1 mitochondrial potential readout, lung cancer cells – cell-based, A549, JC-1 fluorescence, basal, 24 h, 100 nL, profiling panel (AID 1138).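 Note: A549 lung adenocarcinoma cells under basal conditions with no added stimulus; test concentration not given here.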 The following applies: higher = more signal.
For test [8], the system named is Lefty1. Briefly: Lefty1 protein binding to printed compounds – biochemical, small-molecule microarray, 635/667 nm fluorescence, primary screen (AID 1139). Conditions: fluorescence 635/667, higher = more signal.
In test [9] the test system is wheat germ agglutinin (Triticum aestivum), Alexa647-labelled. Nature of the test: Alexa647-WGA lectin binding to printed small molecules – biochemical, small-molecule microarray, 635/667 nm fluorescence, artefact control for SMM control-protein annotation, profiling panel (AID 1140).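 Note: score merges 667 nm feature emission with signal to noise over triplicate slides.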 Conditions: WGA-A647 binding, 635 nm fluorescence, higher = more signal.
In test [10] the target is Luciferin 4-monooxygenase (Photinus pyralis) (UniProt P08659). Nature of the test: inhibition of purified Photinus pyralis luciferase – biochemical, luminescence, purified enzyme, 2006 set, primary screen (AID 1141).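 Note: cell-free assay with purified firefly luciferase at 100 ng per well in PBS; test concentration not given here.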 The following applies: purified firefly luciferase, SteadyGlo luminescence, 30 min; higher = more signal, called active from +8 up or from −8 down.
For test [11], the system named is Wnt5a (protein binding on small-molecule microarray). Briefly: small molecules binding Wnt5a protein – biophysical, small-molecule microarray, 635/667 nm fluorescence, primary screen (AID 1142).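 Note: fluorescence read at 667 nm with signal to noise per printed feature.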 Conditions: 635 nm fluorescence, higher = more signal.
A short description of test [12]: ATP-based viability of Huh7 replicon cells – cell-based, CellTiter-Glo luminescence, basal, 48 h, cytotoxicity control for HCV replication inhibitor project, primary screen (AID 1143).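 Note: Huh7 hepatoma cells carrying a hepatitis C replication reporter with no stimulus; test concentration not given here.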 Conditions: higher = more signal, called active from +8 up or from −8 down. A general note: In antiviral work, replicon cells carry a viral genome segment that copies itself.
Test [13] can be described thus: Pseudomonas biofilm growth suppression – PAO1 strain, BacTiter-Glo luminescence, LB-PBS, primary screen (AID 1144). Conditions: P. aeruginosa PAO1 biofilm, 12 h, higher = more signal.
The nature of test [14]: basal CRE-LacZ reporter activity in PC12 – cell-based, unstimulated, primary screen (AID 1145). Conditions: no forskolin, luminescence, 4.5 h, higher = more signal, called active from +8 up or from −8 down.
Test [15] is described as follows: forskolin-driven CRE-LacZ activity in PC12 – cell-based, CRE-LacZ reporter, forskolin-stimulated, primary screen (AID 1146).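 Note: PC12 cells with 6xCRE LacZ reporter stimulated by forskolin 10 µM; beta-galactosidase reporter signal reflecting CREB driven transcription.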 The following applies: luminescence, 4.5 h, higher = more signal, called active from +8 up or from −8 down.
In test [16] the target is Streptavidin (Streptomyces avidinii) (UniProt P22629). Nature of the test: compounds binding control protein streptavidin – biophysical, small-molecule microarray, 635/667 nm fluorescence, artefact control for SMM compound annotation, primary screen (AID 1147).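 Note: signal reflects streptavidin binding to arrayed compounds as a control protein.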 The following applies: higher = more signal.
A short description of test [17]: probe aInhba binding on compound microarray – biochemical, small-molecule microarray, 635/667 nm fluorescence, primary screen (AID 1148).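 Note: score merges 667nm spot fluorescence with signal-to-noise for antibody binding to printed compounds.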 Conditions: higher = more signal.
For test [18], the target named is Torsin-1A (Homo sapiens) (UniProt O14656). Briefly: TOR1A wild-type binding on microarray – cell lysate, small-molecule microarray, lysate, 635/667 nm, primary screen (AID 1149). The following applies: COS7 hTOR1A-WT lysate, 635 nm fluorescence, higher = more signal.
Test [19] shares this target. Nature of the test: torsin A mutant lysate binding on microarrays – cell lysate, small-molecule microarray, COS7 lysate, 635/667 nm fluorescence, primary screen (AID 1150).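 Note: score pools 667 nm emission and signal to noise measuring lysate protein binding.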 The following applies: COS7 hTOR1A mutant lysate, 635 nm fluorescence, higher = more signal.
The test system of test [20] is Sonic hedgehog protein (Shh). Nature of the test: Sonic hedgehog microarray binding compounds – biochemical, small-molecule microarray, 635/667 nm fluorescence, primary screen (AID 1151).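 Note: Shh protein binding to compounds spotted on small-molecule microarray slides; score combines spot fluorescence intensity with signal-to-noise across triplicate slides.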 Conditions: 635 nm fluorescence, higher = more signal.

Luciferin 4-monooxygenase (Photinus pyralis), sequence (P08659 whole entry, looked up): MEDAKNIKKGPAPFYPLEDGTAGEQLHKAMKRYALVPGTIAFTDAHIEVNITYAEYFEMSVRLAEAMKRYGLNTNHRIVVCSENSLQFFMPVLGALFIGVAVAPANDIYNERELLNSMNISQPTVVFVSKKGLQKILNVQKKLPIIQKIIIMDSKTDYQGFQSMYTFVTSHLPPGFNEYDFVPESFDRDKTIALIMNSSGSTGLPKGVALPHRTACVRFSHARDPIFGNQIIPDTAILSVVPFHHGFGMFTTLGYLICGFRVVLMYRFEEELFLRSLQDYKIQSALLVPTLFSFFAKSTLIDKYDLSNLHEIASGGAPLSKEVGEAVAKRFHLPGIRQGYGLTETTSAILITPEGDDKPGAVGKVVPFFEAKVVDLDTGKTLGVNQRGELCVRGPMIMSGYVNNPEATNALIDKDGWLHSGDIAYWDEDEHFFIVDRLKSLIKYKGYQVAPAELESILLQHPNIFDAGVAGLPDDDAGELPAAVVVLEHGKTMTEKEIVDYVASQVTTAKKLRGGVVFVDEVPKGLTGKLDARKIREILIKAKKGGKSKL
Focal adhesion kinase 1 (Homo sapiens), sequence (Q05397 whole entry, looked up): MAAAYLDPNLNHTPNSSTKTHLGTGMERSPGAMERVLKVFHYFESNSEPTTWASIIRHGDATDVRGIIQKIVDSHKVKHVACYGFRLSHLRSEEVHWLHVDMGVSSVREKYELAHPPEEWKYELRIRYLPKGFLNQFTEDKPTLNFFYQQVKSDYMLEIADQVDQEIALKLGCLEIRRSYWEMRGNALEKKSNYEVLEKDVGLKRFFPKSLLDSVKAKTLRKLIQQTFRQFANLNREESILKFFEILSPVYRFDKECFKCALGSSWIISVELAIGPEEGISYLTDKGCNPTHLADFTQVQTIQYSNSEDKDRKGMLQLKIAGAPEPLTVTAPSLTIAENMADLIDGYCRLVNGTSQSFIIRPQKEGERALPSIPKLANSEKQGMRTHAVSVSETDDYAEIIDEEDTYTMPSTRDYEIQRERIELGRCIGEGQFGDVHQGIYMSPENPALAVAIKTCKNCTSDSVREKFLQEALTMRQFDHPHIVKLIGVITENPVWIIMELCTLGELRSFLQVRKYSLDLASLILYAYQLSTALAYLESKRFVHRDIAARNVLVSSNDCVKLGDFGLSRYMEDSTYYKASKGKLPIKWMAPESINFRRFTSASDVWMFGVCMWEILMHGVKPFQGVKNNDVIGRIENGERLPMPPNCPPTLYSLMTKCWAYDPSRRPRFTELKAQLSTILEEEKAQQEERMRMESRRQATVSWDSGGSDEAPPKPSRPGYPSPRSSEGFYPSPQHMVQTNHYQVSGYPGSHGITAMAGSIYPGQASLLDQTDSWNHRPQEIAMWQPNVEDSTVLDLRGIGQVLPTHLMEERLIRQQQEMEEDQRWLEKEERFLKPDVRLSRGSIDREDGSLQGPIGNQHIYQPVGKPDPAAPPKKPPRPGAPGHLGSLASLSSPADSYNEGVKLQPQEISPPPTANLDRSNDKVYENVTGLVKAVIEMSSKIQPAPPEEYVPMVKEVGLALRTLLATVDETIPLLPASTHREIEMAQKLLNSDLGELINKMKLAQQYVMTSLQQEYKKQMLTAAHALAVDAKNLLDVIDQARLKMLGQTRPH
Streptavidin (Streptomyces avidinii), sequence (P22629 whole entry, looked up): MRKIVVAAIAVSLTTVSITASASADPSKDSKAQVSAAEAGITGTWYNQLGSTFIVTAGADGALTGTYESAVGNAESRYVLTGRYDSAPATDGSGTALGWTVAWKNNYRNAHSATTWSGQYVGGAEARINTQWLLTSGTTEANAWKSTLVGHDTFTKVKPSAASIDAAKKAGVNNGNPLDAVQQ
Fibroblast growth factor 2 (Homo sapiens), sequence (P09038 whole entry, looked up): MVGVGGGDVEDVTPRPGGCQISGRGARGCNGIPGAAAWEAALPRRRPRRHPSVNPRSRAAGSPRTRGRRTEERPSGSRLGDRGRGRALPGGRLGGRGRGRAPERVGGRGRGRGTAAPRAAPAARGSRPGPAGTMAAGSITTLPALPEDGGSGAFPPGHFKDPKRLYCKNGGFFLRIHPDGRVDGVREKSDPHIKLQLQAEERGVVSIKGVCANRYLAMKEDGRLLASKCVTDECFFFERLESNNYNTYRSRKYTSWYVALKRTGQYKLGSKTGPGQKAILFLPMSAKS
Follistatin (Homo sapiens), sequence (P19883 whole entry, looked up): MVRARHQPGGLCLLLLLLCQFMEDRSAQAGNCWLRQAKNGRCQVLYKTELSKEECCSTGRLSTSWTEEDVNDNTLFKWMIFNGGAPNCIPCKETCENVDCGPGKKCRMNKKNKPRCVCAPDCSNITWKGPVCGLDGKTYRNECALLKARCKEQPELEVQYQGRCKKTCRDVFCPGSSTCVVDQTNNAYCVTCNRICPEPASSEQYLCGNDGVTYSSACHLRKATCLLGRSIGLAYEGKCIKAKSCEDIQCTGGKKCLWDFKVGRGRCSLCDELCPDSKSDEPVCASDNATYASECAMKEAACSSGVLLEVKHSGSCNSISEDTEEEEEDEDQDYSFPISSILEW
Torsin-1A (Homo sapiens), sequence (O14656 whole entry, looked up): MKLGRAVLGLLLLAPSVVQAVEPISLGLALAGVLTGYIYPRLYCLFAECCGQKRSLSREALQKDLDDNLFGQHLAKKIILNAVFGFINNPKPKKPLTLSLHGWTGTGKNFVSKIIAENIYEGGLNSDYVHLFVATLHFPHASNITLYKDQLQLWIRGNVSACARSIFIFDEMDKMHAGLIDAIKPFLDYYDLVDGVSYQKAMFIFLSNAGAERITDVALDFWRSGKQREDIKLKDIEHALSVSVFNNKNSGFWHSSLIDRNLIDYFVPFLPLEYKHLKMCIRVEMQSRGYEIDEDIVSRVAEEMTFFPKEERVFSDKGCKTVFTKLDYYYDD

For `O=C1C=C[C@@H](O)[C@@H]2[C@@H]3C(=O)N(c4ccc(F)cc4F)C(=O)[C@@H]3CC[C@@H]12`, the composite z-score is -0.0956 in test [1]; 0.437 in [2]; 0.103 in [3]; 0.61 in [4]; 0.791 in [5]; 0.602 in test [6]. Further, the composite z-score in test [8] was 0.564; in [9], 0.215; in test [11] it was 0.15; in test [16], 0.275; in test [17] it was -0.123; in test [18], 1.15. Moreover, the composite z-score in [19] amounted to 0.629; in test [20] it was 0.93. The z-score in test [7] was 0.784; in test [10] it was -1.71 (inactive); in [12], -1.18 (inactive); in test [13] it was 0.0333 (inactive); in test [14], 0.332 (inactive); in [15], 0.41 (inactive).
Take `CO[C@H]1COC(=O)CCC[C@@H](C)[C@H](OC)COC(=O)[C@@H](C)NC(=O)CC=C[C@@H]1C`: the composite z-score in test [1] is -0.132; in test [2] it was -1.12; in [3], -0.154; in test [4] it was -0.737; in [5] it was 1.12; in [6] it was 1.17. The composite z-score in test [8] was 1.42; in [9], -0.878; in [11], -0.183; in test [16], -0.429; in test [17], -0.152; in [18] it was 2.63. The figures for the composite z-score in test [19] and in test [20] were 1.5 and 2.1, respectively. Also, the z-score is -0.716 in test [7]; 0.624 (inactive) in test [10]; -2.74 (inactive) in [12]; -0.231 (inactive) in [13]; -0.58 (inactive) in test [14]; -0.041 (inactive) in test [15].
As for `CCOC(=O)[C@H](CC(C)C)NC(=O)CCC1CC(OC(=O)NCc2cccc3ccccc23)CC2(CCCC(COC(=O)NCc3ccncc3)O2)O1` (stereo not given in full), the composite z-score came out at 0.894 in test [1]; 1.19 in [2]; 0.0121 in [3]; 0.839 in test [4]; 0.768 in test [5]; 1.58 in test [6]. The composite z-score in test [8] is 1.01; in [9], 0.725; in test [11] it was -0.0656; in test [16], 0.629; in test [17] it was 0.0074; in test [18], 0.126. In addition, the composite z-score in [19] was 0.565; in test [20], 1.25. For the same compound, the z-score in test [7] was 1.42; in test [10] it was 0.301 (inactive); in test [12] it was -0.905 (inactive); in test [13], -0.243 (inactive); in [14], 0.562 (inactive); in [15], 0.633 (inactive).
For `CO[C@H]1COC(=O)[C@@H](Cc2ccccc2)NC(=O)[C@@H](C)COC(=O)CCC[C@@H]1C`, the composite z-score in [1] was 4.12; in [2] it was -0.666; in test [3] it was 0.0469; in test [4] it was -0.179; in test [5], 0.2; in test [6] it was 0.241. Besides, the composite z-score in test [8] is 0.534; in [9], -0.29; in test [11], 0.0124; in test [16], -0.343; in test [17], -0.285; in test [18] it was 0.656. Further, the composite z-score in test [19] came to 0.187; in test [20], 0.787. For the same compound, the z-score is -0.946 in [7]; 0.643 (inactive) in test [10]; -0.382 (inactive) in test [12]; -0.0381 (inactive) in test [13]; -1.21 (inactive) in test [14]; -0.596 (inactive) in test [15].
